Compound activity: PubChem, several laboratories
Only some compounds are listed: those with a hit (about 1.3% of all), similar ones and a draw of the others.
GC-B act = GC-B (human) receptor activation; HEK293-GC-B cells, CNP EC30, cGMP TR-FRET; 0% at EC30 CNP, 100% saturating CNP; activation, % at 10 µM; 0.11% of 370,000 active;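 active means activation at 10 µM reaching about 35% in either raw or pattern-adjusted values, limit read from the data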
ADAM10 inh = ADAM10 inhibition, QFRET primary screen; O14672; recombinant ADAM10, EDANS/DABCYL FRET peptide cleavage, 3 h; inhibition, % at 7 µM; 0.62% of 370,000 active; AID 720582;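 active means inhibition above a per-campaign cutoff equal to the mean of compounds falling between control-based bounds plus 3 SD, cut at about 20% in these data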;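 further: 0% = DMSO wells while the 100% control is not disclosed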
GC-A act = GC-A (human) enzyme activation; P16066; HEK293 GC-A cells, cGMP TR-FRET, EC30 ANP; 0% at EC30 ANP, 100% saturating ANP; activation, % at 10 µM; 0.14% of 370,000 active; AID 1671463; in the data active means activation above about 40%
ADAM17 inh = inhibitors of human ADAM17; inhibition, % at 6.95 µM; 0.83% of 370,000 active; recombinant ADAM17, EDANS/DABCYL FRET peptide cleavage;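 active means inhibition above the mean of compounds lying between control limits plus 3 SD, set per campaign, cut at about 8.5% in these data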;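 further: 0% = DMSO-only wells as the low control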
ADAM10 confirm = confirmation of inhibitors of human ADAM10; shares compounds with ADAM10 inh; ADAM10 QFRET peptide cleavage, EDANS fluorescence; inhibition, % at 6.95 µM; 1% of 2,100 active; AID 743208;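 active means inhibition above about 20% chosen separately for each screening run, limit read from the data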;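 further: 0% = DMSO wells and 100% = marimastat wells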
ADAM17 counter = inhibits human ADAM17 in ADAM10 exosite counter-screen; shares compounds with ADAM10 inh; ADAM17 QFRET peptide cleavage, EDANS fluorescence; inhibition, % at 6.95 µM; 0.5% of 2,100 active; AID 743214;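 active means mean triplicate inhibition above the solvent-only control wells' mean plus 3 SD, cut at about 12% in these data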;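 further: 0% = DMSO wells and 100% = marimastat wells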
ADAM10 ctr = ADAM10 inhibition, counter-screen for ADAM17 exosite hits; shares compounds with ADAM17 inh; inhibition, % at 6.95 µM; 47% of 2,900 active; recombinant ADAM10, EDANS/DABCYL FRET peptide cleavage, 3 h;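 active means mean inhibition over the triplicate runs exceeds the activity threshold set in the earlier primary screen, cut at about 20% in these data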;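 further: 0% = DMSO wells and 100% = marimastat wells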
ADAM17 confirm = human ADAM17 inhibition, confirmation; shares compounds with ADAM17 inh; inhibition, % at 6.95 µM; recombinant ADAM17, EDANS/DABCYL QFRET peptide cleavage; 65% of 2,900 active;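 active means mean inhibition across replicates above the hit cutoff set in the primary screen, cut at about 8.5% in these data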;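 further: 0% = DMSO wells and 100% = marimastat wells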
* marks the source's active call; other numbers are inactive results.

Screening CCCCOCCCNC(=O)C[C@@H]1C[C@@]2(C(=O)OCC)CCCC=C2N(Cc2cccc3ccccc23)C1=O returned GC-B act 0, ADAM10 inh 19, GC-A act -3 and ADAM17 inh 7.
For Cc1cccc(NS(=O)(=O)c2ccc3[nH]c(=O)cc(C(=O)OC(C)C(=O)Nc4ccc([N+](=O)[O-])cc4)c3c2)c1 (centres undefined) the results were GC-B act 2, ADAM10 inh 25*, GC-A act -8, ADAM17 inh 15*, ADAM10 confirm 10, ADAM17 counter 4, ADAM10 ctr 4 and ADAM17 confirm 12*.
Screening CCOc1ccc(N(CC(=O)NN=C2CCN(C)CC2)S(C)(=O)=O)cc1 returned GC-B act 4, ADAM10 inh 12, GC-A act 5, ADAM17 inh 8.7*, ADAM10 ctr -3 and ADAM17 confirm -1.
`Cc1cc(NC(=O)c2c(F)cccc2Cl)n(-c2nc3ccccc3[nH]2)n1` gave GC-B act 12, ADAM10 inh 30*, GC-A act 13, ADAM17 inh 10*, ADAM10 confirm 17, ADAM17 counter 6, ADAM10 ctr 40* and ADAM17 confirm 17*.
For C[C@H](CO)N1C[C@H](C)[C@H](CN(C)C(=O)C2CC2)OCc2cnnn2CCCC1=O the results were GC-B act 0, ADAM10 inh -1, GC-A act -5 and ADAM17 inh 1.
`O=C(Cc1ccc(Br)cc1)Nc1cccc(S(=O)(=O)N2CCCCC2)c1` gave GC-B act 3, ADAM10 inh 23*, GC-A act 1, ADAM17 inh 12*, ADAM10 confirm 3, ADAM17 counter 2, ADAM10 ctr 7 and ADAM17 confirm 6.
For C[C@@H]1CCC(=O)N(CC[C@H](Sc2ccc(Br)cc2)c2ccccc2)CC1 the results were GC-B act -4, ADAM10 inh 22*, GC-A act -6, ADAM17 inh 16*, ADAM10 confirm 6, ADAM17 counter 3, ADAM10 ctr 21* and ADAM17 confirm 11*.
COC(=O)Cc1cc(=O)n2[nH]c(C)c(-c3ccccc3)c2n1 was read as GC-B act 27, ADAM10 inh -27, GC-A act 17 and ADAM17 inh -9.
C[C@H](CO)N1C[C@H](C)[C@@H](CN(C)S(=O)(=O)c2ccccc2)Oc2c(NC(=O)Nc3ccccc3)cccc2C1=O was read as GC-B act -1, ADAM10 inh 12, GC-A act 0 and ADAM17 inh 3.
Screening COc1ccc(/C=N/NC(=O)C(=O)N2CCCC2)cc1 returned GC-B act 1, ADAM10 inh 10, GC-A act 2 and ADAM17 inh 0.
Screening COCCNC(=O)C1(C)CCCN(Cc2c(C)nn(-c3ccccc3)c2C)C1 (centres undefined) returned GC-B act 7, ADAM10 inh -12, GC-A act 2 and ADAM17 inh -1.
Screening COCCN(C(=O)COC(=O)/C=C/c1ccc(Cl)c(Cl)c1)c1c(N)n(Cc2ccccc2)c(=O)[nH]c1=O returned GC-B act -1, ADAM10 inh -10, GC-A act -1 and ADAM17 inh -4.
O=C(CN1C(=O)CCC1=O)Nc1nc2c(F)cc(F)cc2s1 was read as GC-B act 2, ADAM10 inh -11, GC-A act 36 and ADAM17 inh -4.
COc1ccc(C(C(=O)NC2CCCCC2)N(C(=O)c2sc(C)nc2C)c2ccccc2)cc1 (centres undefined) was read as GC-B act -1, ADAM10 inh 2, GC-A act -3 and ADAM17 inh 0.
`O=C1NC(=O)C(Cc2ccccc2)(c2ccccc2)N1` (centres undefined) gave GC-B act -1, ADAM10 inh -19, GC-A act 2 and ADAM17 inh 6.
O=C(N[C@@H](Cc1ccccc1)C(=O)N1CCC2CCN(S(=O)(=O)c3ccccc3)CC21)[C@@H]1CCCN1 (some centres undefined) was read as GC-B act 8, ADAM10 inh -7, GC-A act 6 and ADAM17 inh -6.
Screening Cc1ccc(NC(=O)C(OC(=O)c2ccc(NC(N)=O)cc2)c2ccccc2)cc1Cl (centres undefined) returned GC-B act 0, ADAM10 inh 32*, GC-A act 1, ADAM17 inh 18*, ADAM10 confirm 7, ADAM17 counter 2, ADAM10 ctr 11 and ADAM17 confirm 9.7*.
`C#Cc1ccc(NC(=O)C2(C)CCN2C(=O)C2(c3ccccc3)CCCC2)cc1` (centres undefined) gave GC-B act -3, ADAM10 inh 0, GC-A act -1 and ADAM17 inh 0.
Screening O=C(COc1ccc(Br)cc1)N1CCN(c2ccc([N+](=O)[O-])c(N3CCCCC3)c2)CC1 returned GC-B act -7, ADAM10 inh 24*, GC-A act 0, ADAM17 inh 11*, ADAM10 confirm 8, ADAM17 counter 1, ADAM10 ctr 32* and ADAM17 confirm 18*.
C[C@@H]1CN([C@H](C)CO)C(=O)c2cc(NC(=O)Nc3ccc(F)cc3)ccc2O[C@@H](C)CCCCO[C@H]1CN(C)S(=O)(=O)c1cccs1 was read as GC-B act -2, ADAM10 inh 30*, GC-A act 5, ADAM17 inh 8.9*, ADAM10 confirm 5, ADAM17 counter 2, ADAM10 ctr 42* and ADAM17 confirm 21*.
`COc1ccc(NC(=O)Cn2nnc(-c3ccccc3)c2COc2ccc3ccccc3c2)cn1` gave GC-B act 4, ADAM10 inh 20*, GC-A act 1, ADAM17 inh 12*, ADAM10 confirm 11, ADAM17 counter 4, ADAM10 ctr 31* and ADAM17 confirm 17*.
For CC(C)(C)c1ccc(C(CC(=O)O)NC(=O)Cc2ccc(Cl)cc2)cc1 (centres undefined) the results were GC-B act -2, ADAM10 inh -2, GC-A act -5 and ADAM17 inh -2.
For Cc1ccccc1-c1cc(C(=O)NCc2ccc(OC(F)(F)F)cc2)n(CC2CC(c3cccnc3)=NO2)n1 (centres undefined) the results were GC-B act 7, ADAM10 inh 21*, GC-A act 1, ADAM17 inh 10*, ADAM10 confirm 5, ADAM17 counter 3, ADAM10 ctr 25* and ADAM17 confirm 13*.
